# From PubChem BioAssay AID624059 (National Center for Advancing Translational Sciences (NCATS), 2012)
# Unmarked numbers belong to inactive results. Activity calls are given as the source filed them. Calls follow the shape of the dose curve; as a rule, active = well fitted curve in the direction sought with a large enough effect; inactive = no such curve, though single readings can be large or run the other way.
# Assay: qHTS for Inhibitors of Mutant Isocitrate Dehydrogenase 1 (IDH1): U87 Cytotoxicity Assay for Probe SAR
# Details: U87MG-IDH1 R132H viability, CellTiter-Glo luminescence, 72 h; series mostly up to 22.1 µM; activity change, negative = cytotoxicity: at the top concentration
# Description: Malignant glioblastomas (WHO grade IV), including primary and secondary glioblastomas, are among the most lethal with a median survival of one year, and unfortunately they are also the most prevalent type of brain tumors. By and large the standard of care of gliomas remains the use of the oral alkylating agent temozolomide and radiotherapy following surgical tumor resection. There is an urgent unmet medical need for novel therapeutics for gliomas. IDH mutations occur in up to 70% of grade II-IV secondary glioblastomas, and IDH1 R132H is the most prevalent mutation. […] Wild-type (WT) IDH1 catalyzes the conversion of isocitrate to -ketoglutarate with the concomitant reduction of NADP+ to NADPH. In contrast, IDH1 R132H catalyzes the conversion of alpha-ketoglutarate to 2-hydroxyglutarate (2-HG) with the concomitant oxidation of NADPH to NADP+ [5]. Recently, a second significant advancement for the field was the finding that IDH is an oncogene, and that its metabolic product 2-HG may contribute to the pathogenesis of IDH-mutated cancers. […] Although this link to cancer is tantalizing, the direct evidence of how 2-HG drives pathogenesis of gliomas and AML remains a subject of further research. The goal of this cell assay is to identify whether the small-molecule inhibitors of IDH1 R132H are cytotoxic in U87MG-IDH1 R132H cells. Compounds were screened as concentration-titration series that ranged from 50 microM to 14 nM. NIH Molecular Libraries Probe Production Network [MLPCN] NIH Chemical Genomics Center [NCGC] MLSCN Grant: R03 DA032129 PI Name: Dr. Lenny Dang
# Cells were dispensed into 96-well black solid bottom plates at 2500 cells/well (RPMI medium with 10% FBS). The plates were incubated overnight at 37 °C and 5% CO2. The media was aspirated off and fresh media (RPMI and 10% FBS) with compounds in 7-point dose response was added. The plates were incubated for 48 hours at 37 °C and 5% CO2. From each well 100 microL was removed and used for LC-MS analysis to quantitate the amount of 2-HG product. The remaining cells/media were incubated for 24 additional hours at which point 100 uL of Cell Titer Glo (Promega) was added. The plates were shaken for 10 minutes and then incubated at room temperature for 20 minutes. The luminescence was read on the ViewLux in end-point mode (0.5 sec). Concentration-response curves were fitted to the signals arising from the resulting selective ion monitoring. The concentration-response curves were then classified based on curve quality (r2), response magnitude and degree of measured activity, and compounds were subsequently categorized based on their curve class. […] Keywords: Isocitrate dehydrogenase, IDH1, IDH1 R132H, 2-HG, 2-hydroxyglutarate, AML, glioma, MLSMR, MLPCN, NIH Roadmap, qHTS, NCGC
SMILES,"activity change, negative = cytotoxicity",Potency
Cc1ccccc1C(C(=O)NC1CCCC1)N(C(=O)Cc1cccs1)c1cccc(F)c1 (stereo not drawn),6.51%,–
Cc1ccccc1C(C(=O)NC1CCCCC1)N(C(=O)c1ccccn1)c1cccc(F)c1 (stereo not drawn),–,11.8 µM (active)
COc1cccc(N(C(=O)Cc2cccs2)C(C(=O)NC2CCCC2)c2ccccc2)c1 (stereo not drawn),-9% [at 50 µM],–
O=C(NC1CCCC1)C(c1ccccc1)N(C(=O)Cc1cccs1)c1cccc(F)c1 (stereo not drawn),-5.77% [at 50 µM],–
Cc1nc(C)c(C(=O)N(c2cccc(F)c2)C(C(=O)NC2CCCCC2)c2ccccc2)s1 (stereo not drawn),-12.4%,–
Cc1ccccc1C(C(=O)NC(C)(C)C)N(C(=O)Cc1cccs1)c1cccc(F)c1 (stereo not drawn),-14.4%,–
COc1cccc(C(C(=O)NC2CCCCC2)N(C(=O)c2cccs2)c2ccc3c(c2)OCO3)c1 (stereo not drawn),-30.4% [at 30 µM],–
COc1ccc(N(C(=O)Cn2cnc3ccccc32)C(C(=O)NC2CCCCC2)c2ccccc2)cc1 (stereo not drawn),-6.32% [at 30 µM],–
Cc1ccccc1C(C(=O)NC1CCCC1)N(C(=O)Cn1cnc2ccccc21)c1cccc(F)c1 (stereo not drawn),18.6%,–
Cc1ccccc1C(C(=O)NC1CCCCC1)N(C(=O)Cc1cccs1)c1cccc(F)c1 (stereo not drawn),-21.8% [at 10.3 µM],–
Cc1ccccc1C(C(=O)NC1CCCCC1)N(C(=O)CNS(=O)(=O)c1ccccc1)c1cccc(F)c1 (stereo not drawn),–,10.1 µM (active)
Cc1ccccc1C(C(=O)NC1CCCC1)N(C(=O)Cc1cccs1)c1ccccc1F (stereo not drawn),-40% [at 50 µM],–
COc1ccc(N(C(=O)C2COc3ccccc3O2)C(C(=O)NC2CCCCC2)c2ccccc2)cc1OC (stereo not drawn),-23.5% [at 30 µM],–
